Screens (PubChem BioAssay)
Pol eta inh = blocks human DNA polymerase eta activity | Q9Y253 | actives 1.2% (n = 390,000) | recombinant Pol eta, fluorescent DNA replication assay | Potency, µM (highest dose often 114 µM), without a hit: top-dose activity change, negative = inhibition, usual class: inhibitors; also: % is scaled to controls: 0 for no effect and ±100 for the full control effect
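Pol eta at 10 nM preincubated with compounds 15 min at room temperature; reaction started with fluorescent substrate (50 nM final) and read kinetically at 0 and 10 min.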
FEN1 inhibitor = human FEN1 inhibition. P39748. Recombinant FEN1 flap cleavage, fluorescence, 15 min. Potency, µM (doses to about 114 µM), for the others: at the top dose activity change, negative = inhibition, most hits filed as inhibitors. AID 588795. actives 0.35% (n = 390,000); also: % is scaled to controls: 0 for no effect and ±100 for the full control effect; nearly all actives have a fitted effect of over 65% in size
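Compounds are tested as a concentration series against 10 nM FEN1; after a 15 min room-temperature preincubation, 50 nM substrate starts cleavage, with plate reads at 0 and 15 min. Normalized responses are fitted by a Hill equation.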
WRN inhibitor = WRN helicase (human) inhibition | WRN helicase unwinding, fluorescent forked duplex, kinetic | Potency, µM (doses to about 114 µM), for the others: at the highest dose activity change, negative = inhibition, actives largely listed as inhibitors | Q14191 | AID 651768 | actives 0.46% (n = 360,000); also: % is scaled to controls: 0 for no effect and ±100 for the full control effect; nearly all actives have a fitted effect of over 55% in size
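Fluorescence dequenching readout, ex 525 nm/em 598 nm, kinetic mode: forked duplex DNA (100 nM final) with adjacent fluorophore and quencher unwound by WRN (20 nM final) with 2 mM ATP. Compound preincubation 15 min, room temperature.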
Pol iota inh = inhibitors of human DNA polymerase iota; actives 1% (n = 390,000); Potency, µM (highest dose often 115 µM), without a hit: top-dose activity, negative = inhibition, most hits filed as inhibitors; Pol iota fluorescent replication assay, 10 min; Q9UNA4
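Pol iota at 10 nM preincubated 15 min with compounds at room temperature; reaction started with fluorescent substrate, 50 nM final. Fluorescence read kinetically at 0 and 10 min; buffer-only wells as negative control.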
Pol kappa inh = DNA polymerase kappa (human) inhibition; purified Pol kappa, fluorescent DNA synthesis assay, 10 min; Potency, µM (titrated, usually from 107 µM), inactives show at the top dose activity, negative = inhibition, hits mostly inhibitors; actives 0.53% (n = 400,000); Q9UBT6; also: % is scaled to controls: 0 for no effect and ±100 for the full control effect
Target sequence (Q9UBT6 whole entry, looked up): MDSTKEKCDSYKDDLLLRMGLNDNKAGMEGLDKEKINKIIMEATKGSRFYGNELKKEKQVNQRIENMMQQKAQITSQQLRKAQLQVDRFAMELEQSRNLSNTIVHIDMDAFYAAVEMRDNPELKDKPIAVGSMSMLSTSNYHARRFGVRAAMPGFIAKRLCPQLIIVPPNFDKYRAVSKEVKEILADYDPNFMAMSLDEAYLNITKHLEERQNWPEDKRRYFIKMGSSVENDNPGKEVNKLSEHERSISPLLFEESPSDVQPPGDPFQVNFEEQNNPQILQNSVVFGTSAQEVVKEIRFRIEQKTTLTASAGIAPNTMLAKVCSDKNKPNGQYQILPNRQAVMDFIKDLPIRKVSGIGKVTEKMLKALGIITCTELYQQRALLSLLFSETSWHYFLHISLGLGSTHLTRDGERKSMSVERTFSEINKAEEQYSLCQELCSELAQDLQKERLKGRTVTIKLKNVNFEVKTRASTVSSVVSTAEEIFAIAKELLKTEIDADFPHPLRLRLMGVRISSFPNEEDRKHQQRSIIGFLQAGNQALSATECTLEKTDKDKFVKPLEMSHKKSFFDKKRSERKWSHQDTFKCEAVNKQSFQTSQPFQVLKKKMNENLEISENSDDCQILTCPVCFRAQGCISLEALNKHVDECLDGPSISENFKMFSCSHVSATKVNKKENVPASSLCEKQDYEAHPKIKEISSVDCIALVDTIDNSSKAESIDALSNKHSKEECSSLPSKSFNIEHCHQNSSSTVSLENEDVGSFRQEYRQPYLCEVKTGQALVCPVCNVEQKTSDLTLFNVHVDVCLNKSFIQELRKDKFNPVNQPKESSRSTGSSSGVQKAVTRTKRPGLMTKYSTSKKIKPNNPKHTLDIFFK
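Activity was followed as the change in fluorescence between reads at 0 and 10 min after starting the reaction with 50 nM substrate. Beforehand, 10 nM polymerase had been preincubated with compound for 15 min at room temperature.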
POLB inh = DNA polymerase beta (human) inhibition; P06746; Pol beta primer extension/strand displacement, fluorescence kinetic; Potency, µM (doses to about 114 µM), without a hit: top-dose activity change, negative = inhibition, most hits filed as inhibitors; actives 1.3% (n = 340,000); AID 485314; also: % is scaled to controls: 0 for no effect and ±100 for the full control effect
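Curves were derived by four-parameter Hill fits of normalized qHTS data. The kinetic fluorescent primer-extension read was taken at 0 and 10 min after 50 nM substrate, following a 15 min room-temperature preincubation of 10 nM enzyme with compounds.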
* = called active by the depositor; [ ] = another dose, or the depositor's remark. Sampled rows, rich in hits. Any-hit rate of the full collection: about 2.4%. Calls follow the shape of the dose curve; as a rule, active = well fitted curve in the direction sought with a large enough effect; inconclusive = small, poorly fitted or top-dose-only effect, or another doubt; inactive = no such curve, though single readings can be large; an effect the other way counts as inactive or inconclusive. Potency is read from the fitted curve at half-maximal effect.

How did NC(=O)c1ccc(N=C2C(=O)Nc3ccc([N+](=O)[O-])cc32)cc1 do in these assays?
Pol eta inh: 20µM*; FEN1 inhibitor: inconclusive; WRN inhibitor: 4%; Pol iota inh: inconclusive; Pol kappa inh: -9%; POLB inh: inconclusive

How did Cc1ccc(S(=O)(=O)Nc2nc3n(n2)C(c2ccc(Cl)cc2)C=C(c2ccccc2)N3)cc1 (centres undefined) do in these assays?
Pol eta inh: 89µM*; FEN1 inhibitor: -2%; Pol iota inh: -7%; Pol kappa inh: 4%; POLB inh: -1%

Results for COc1c(O)cc(O)cc1O ?
Pol kappa inh: 25µM*

How did CCC1Sc2ccc(S(=O)(=O)CCC(=O)Nc3c(Cl)cc(OC)cc3OC)cc2NC1=O (centres undefined) do in these assays?
Pol eta inh: inconclusive; FEN1 inhibitor: 12%; WRN inhibitor: -29%; Pol iota inh: -7%; Pol kappa inh: -19%; POLB inh: 79µM*

Results for CCN(c1ccccc1)c1ncnc2c1cnn2-c1ccc(OC)cc1 ?
Pol eta inh: -6%; FEN1 inhibitor: inconclusive; Pol iota inh: -3%; Pol kappa inh: -9%[60.1 µM]; POLB inh: -2%

How did Cc1cccc(C)c1OCc1n[nH]c(=S)o1 do in these assays?
Pol eta inh: 4%; FEN1 inhibitor: -1%; WRN inhibitor: -8%; Pol iota inh: -2%; Pol kappa inh: -12%; POLB inh: inconclusive

What do the screens show for `COCCn1cnc2c(c1=O)c1nc3ccccc3nc1n2/N=C/c1cccc(OC)c1`?
Pol eta inh: inconclusive; FEN1 inhibitor: -4%; WRN inhibitor: 1%; Pol iota inh: inconclusive; Pol kappa inh: 0%; POLB inh: 9%

What do the screens show for `O=[N+]([O-])c1ccc(Sc2ccncn2)c([N+](=O)[O-])c1`?
Pol eta inh: 50µM*; WRN inhibitor: inconclusive

What do the screens show for `Cc1ccc(-c2csc3nc4c5ccccc5c(NCCCN(C)C)nn4c(=O)c23)cc1`?
Pol eta inh: -22%; FEN1 inhibitor: 20µM*; WRN inhibitor: 30%[57.1 µM]; Pol iota inh: 12%; Pol kappa inh: 7%; POLB inh: 10%

How did O=S(=O)(c1ccc(Cl)cc1)c1nnn2c1nc(NC1CCCCC1)c1sccc12 do in these assays?
Pol eta inh: -29%; FEN1 inhibitor: inconclusive; Pol iota inh: 6%; Pol kappa inh: -19%; POLB inh: 32µM*

What do the screens show for `O=C1ON=C(c2ccccc2)/C1=C/c1ccco1`?
Pol eta inh: inconclusive; FEN1 inhibitor: inconclusive; WRN inhibitor: inconclusive; Pol iota inh: 22µM*; Pol kappa inh: 28µM*; POLB inh: 25µM*

Results for O=C(NCCc1ccccc1)/C(=C/c1ccco1)c1ccccc1 ?
Pol eta inh: inconclusive; FEN1 inhibitor: 3%; WRN inhibitor: inconclusive; Pol iota inh: -19%; Pol kappa inh: -3%; POLB inh: 35µM*

How did CC(=O)c1ccc(Cc2cnc(N)s2)cc1 do in these assays?
Pol eta inh: 1%; FEN1 inhibitor: -11%; WRN inhibitor: -14%; Pol iota inh: 5%; Pol kappa inh: -6%; POLB inh: 17%

How did CCOc1cc(/C=C2\COc3ccccc3C2=O)cc(Br)c1OCC(=O)N(C)C do in these assays?
Pol eta inh: inconclusive; FEN1 inhibitor: -26%; WRN inhibitor: -26%; Pol iota inh: 18µM*; Pol kappa inh: 1%; POLB inh: -25%

Results for CN1CCN(S(=O)(=O)c2cccc(C(=O)Nc3sccc3C(N)=O)c2)CC1 ?
Pol eta inh: 45µM*; FEN1 inhibitor: -20%; WRN inhibitor: 0%[11.6 µM]; Pol iota inh: 45µM*; Pol kappa inh: inconclusive

Results for Cc1coc2cc3oc(=O)c(CCC(=O)N[C@@H](CCCNC(N)=O)C(=O)O)c(C)c3cc12 ?
Pol eta inh: -3%; FEN1 inhibitor: 11%; WRN inhibitor: -7%; Pol iota inh: inconclusive; Pol kappa inh: -18%; POLB inh: 55%

How did C/C(=N\NC(=O)C12CCC(C)(C(=O)O1)C2(C)C)c1ccccc1O (centres undefined) do in these assays?
Pol eta inh: 12%; FEN1 inhibitor: 20%; WRN inhibitor: 1%; Pol iota inh: 15%; Pol kappa inh: -11%; POLB inh: -13%

Results for N#Cc1ccc(/C=C2\CCCCn3c2nc2cc(C(=O)O)ccc2c3=O)cc1 ?
Pol eta inh: -7%; FEN1 inhibitor: -1%; WRN inhibitor: 11%; Pol iota inh: 35%; Pol kappa inh: -2%; POLB inh: inconclusive

Results for CC1CC(C)CN(C(=O)COc2cccnc2[N+](=O)[O-])C1 (centres undefined) ?
Pol eta inh: -7%; FEN1 inhibitor: -9%; WRN inhibitor: 10%; Pol iota inh: 52%; Pol kappa inh: -10%

What do the screens show for `CCOC(=O)c1csc(NC(=O)CSc2nnc(C3CC3)n2C)n1`?
Pol eta inh: 5%; FEN1 inhibitor: -16%; WRN inhibitor: -4%; Pol iota inh: 13%; Pol kappa inh: -7%; POLB inh: 0%

What do the screens show for `COc1ccccc1N1CCN(C(c2ccccc2)c2nnnn2Cc2ccccc2)CC1` (centres undefined)?
FEN1 inhibitor: -26%; Pol iota inh: -27%; Pol kappa inh: inconclusive

What do the screens show for `CCC(Sc1nc2ccncc2[nH]1)C(=O)Nc1ccc(C)c(Cl)c1` (centres undefined)?
Pol eta inh: -24%; FEN1 inhibitor: -25%; WRN inhibitor: -15%; Pol iota inh: -12%; Pol kappa inh: -1%; POLB inh: 0%

Results for Cc1sc2nc(CSc3nc4ccccc4s3)[nH]c(=O)c2c1C ?
POLB inh: 40µM*

Results for COc1ccc(OC)c(NC(=O)CSc2nnc(C3CCCCC3)n2N)c1 ?
Pol eta inh: 1%; FEN1 inhibitor: -17%; WRN inhibitor: 4%; Pol iota inh: -16%; Pol kappa inh: 4%

Results for O=C(C1=C(O)C(=O)N(c2nc3ccc(Cl)cc3s2)C1c1ccco1)c1ccco1 (centres undefined) ?
Pol eta inh: 20µM*; FEN1 inhibitor: -36%; WRN inhibitor: 50µM*; Pol iota inh: 7.9µM*; Pol kappa inh: 40µM*
